The campaign covered roughly 310,000 compounds. About 2,200 (0.71%) showed an effect of 50% or more. The effect is printed as a negative number. What follows is part of a selection rich in strong results, with near analogues and random picks from the rest.

human ether-à-go-go-related gene (hERG) potassium channel, sequence (Q12809 whole entry, looked up): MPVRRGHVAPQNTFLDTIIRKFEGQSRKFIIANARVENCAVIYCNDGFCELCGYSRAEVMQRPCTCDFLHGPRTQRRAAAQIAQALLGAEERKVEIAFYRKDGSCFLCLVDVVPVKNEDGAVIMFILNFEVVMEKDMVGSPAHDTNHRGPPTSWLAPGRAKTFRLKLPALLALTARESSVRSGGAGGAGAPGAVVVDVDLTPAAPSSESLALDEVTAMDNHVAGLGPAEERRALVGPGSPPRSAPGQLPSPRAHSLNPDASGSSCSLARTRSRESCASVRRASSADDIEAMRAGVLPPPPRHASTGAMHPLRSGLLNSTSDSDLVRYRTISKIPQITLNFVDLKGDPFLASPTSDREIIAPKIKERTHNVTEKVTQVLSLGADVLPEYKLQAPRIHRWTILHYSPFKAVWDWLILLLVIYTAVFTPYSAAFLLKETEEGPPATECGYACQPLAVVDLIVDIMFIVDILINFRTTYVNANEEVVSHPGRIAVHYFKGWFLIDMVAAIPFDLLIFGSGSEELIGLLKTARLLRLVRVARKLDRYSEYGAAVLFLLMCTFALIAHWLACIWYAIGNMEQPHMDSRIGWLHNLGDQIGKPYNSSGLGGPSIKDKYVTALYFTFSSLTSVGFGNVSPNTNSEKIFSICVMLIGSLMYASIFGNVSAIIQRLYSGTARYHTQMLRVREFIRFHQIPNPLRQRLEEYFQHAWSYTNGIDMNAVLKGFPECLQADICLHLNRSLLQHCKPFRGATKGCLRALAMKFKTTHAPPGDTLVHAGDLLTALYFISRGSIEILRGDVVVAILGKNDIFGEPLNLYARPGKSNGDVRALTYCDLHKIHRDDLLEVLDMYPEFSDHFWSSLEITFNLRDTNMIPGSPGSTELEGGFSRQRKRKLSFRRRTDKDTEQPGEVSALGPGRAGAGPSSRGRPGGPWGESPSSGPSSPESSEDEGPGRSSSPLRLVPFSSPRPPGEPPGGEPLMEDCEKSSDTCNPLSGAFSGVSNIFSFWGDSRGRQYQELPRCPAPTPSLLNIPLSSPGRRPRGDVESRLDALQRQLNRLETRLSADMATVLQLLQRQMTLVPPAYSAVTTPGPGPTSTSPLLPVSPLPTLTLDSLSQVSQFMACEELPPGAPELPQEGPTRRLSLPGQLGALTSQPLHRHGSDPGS

This test addresses human ether-à-go-go-related gene (hERG) potassium channel (human, UniProt Q12809). The experiment in a line: primary screen, population patch clamp on CHO cells stably expressing hERG; higher = less effect of the substance.
Regarding `O=C(NCc1ccco1)c1cnc2ccccn2c1=O`, the “hERG current change (%, negative = inhibition) at 1uM” value is reported as 5.25%. Regarding `CN(C)CCNC(=O)/C(=C/c1ccc(-c2cccc([N+](=O)[O-])c2)o1)NC(=O)c1ccccc1`, the “hERG current change (%, negative = inhibition) at 1uM” value was -37.2%. `COC(=O)c1ccc(NC(=S)NC(=O)c2cc(-c3ccccc3)nc3ccccc23)cc1`: the “hERG current change (%, negative = inhibition) at 1uM” value was 9.36%. The same measure for `Cc1cc(C(=O)CN2C(=O)NC3(CCCCC3)C2=O)c(C)n1-c1ccc2c(c1)OCO2`: 5.94%. Regarding `COc1ccc(-c2csc(/C=C/c3ccc4c(c3)OCO4)n2)cc1OC`, the “hERG current change (%, negative = inhibition) at 1uM” value is listed as 2.68%. With `O=C(NCCc1cccs1)C1CC(c2c(Cl)cccc2Cl)=NO1` (stereo not drawn), the “hERG current change (%, negative = inhibition) at 1uM” value came out at 10.6%. As for `Nc1n[nH]c2cc(=O)n(-c3cccc(C(F)(F)F)c3)nc12`, the “hERG current change (%, negative = inhibition) at 1uM” value was 12.3%. The same measure for `COc1ccc(OC)c(CN2CCC(Cc3ccccc3)CC2)c1.O=C(O)C(=O)O`: -61.9%; for `CCNC(=O)CN(C1CCCCC1)S(C)(=O)=O`: 1.29%. As to `CN(C)CCCN(C(=O)c1ccco1)c1nc2c(F)cccc2s1.Cl`, the “hERG current change (%, negative = inhibition) at 1uM” value was -62.9%. The same measure for `O=C(COc1ccc2ccc(=O)oc2c1)NCCc1c[nH]c2ccc(F)cc12`: 12.5%; for `CN1CCN(c2ccccc2NC(=O)c2cccc([N+](=O)[O-])c2)CC1`: -67.1%.

`CCCCCn1c(CN2CCN(Cc3ccccc3)CC2)nc2c1c(=O)n(C)c(=O)n2C`: the “hERG current change (%, negative = inhibition) at 1uM” value was -57.9%.

As to `O=C(Nc1ccc2c(c1)OCO2)c1cnccn1`, the “hERG current change (%, negative = inhibition) at 1uM” value was determined as 8.63%. For the compound `O=S(=O)(c1ccc(OCC(O)CN2CCC(Cc3ccccc3)CC2)cc1)N1CCOCC1` (stereo not drawn), the “hERG current change (%, negative = inhibition) at 1uM” value was -10.3%. Next, `CCN1CCN(C(CNS(=O)(=O)c2ccc(OC)c(C)c2)c2cccnc2)CC1` (stereo not drawn): -27.5%; `Cc1ccc2c(c1)N(C(=O)CCC(=O)NCCCN1CCN(C)CC1)CC(C)O2` (stereo not drawn): 8.82%.

For the compound `CN(C)S(=O)(=O)N1CCN(c2ccc(Cl)cc2)CC1`, the “hERG current change (%, negative = inhibition) at 1uM” value turned out to be 5.65%. Next, `COCCCn1c(C(=O)NCCN2CCOCC2)cc2c(=O)n3cccc(C)c3nc21`: 6.14%; `COc1ccccc1N1CCN(CCCCOc2c(OC)cccc2OC)CC1.O=C(O)C(=O)O`: -38.6%.

In the case of `Cn1c(SCC(=O)Nc2ccc(F)cc2)nnc1-c1cccnc1`, the “hERG current change (%, negative = inhibition) at 1uM” value is recorded as -2.78%. For `Cc1ccc(S(=O)(=O)N(C)C)cc1NC(=O)COC(=O)C1CCCC1`, the “hERG current change (%, negative = inhibition) at 1uM” value is -0.454%. Next, `CCN1C(=O)C2(C(C(=O)c3ccc(C)o3)=C(O)C(=O)N2CCCN(C)C)c2ccccc21` (stereo not drawn): 14%.

For the compound `CCN1CCN(c2ccc(S(=O)(=O)N3CCCCC3)cc2NC(=O)c2ccccc2)CC1`, the “hERG current change (%, negative = inhibition) at 1uM” value amounted to -15.6%. The same measure for `CCCc1cc(C(=O)Nc2ccc(Cl)cn2)cs1`: 9.72%; for `COc1ccc(/C=C/CN2CCC(n3nccc3NC(=O)C3CC3)CC2)cc1`: -59.6%. The same measure for `COC(=O)C1CCN(C(=O)Cc2ccc(C)cc2)CC1`: 10.2%; for `Cc1ccc(C(=O)N/C(=C/c2cccs2)C(=O)N2CCCCCC2)cc1`: -13.9%; for `CCn1cc(-c2nnnn2-c2ccc(Cl)cc2)c(=O)c2ccccc21`: -16.3%. The same measure for `[O-][Cl+3]([O-])([O-])[O-].c1ccc(-c2cc(-c3ccccc3)[n+](-c3ccccc3)c(-c3ccccc3)c2)cc1`: -27.7%; for `COC(=O)[C@H](CCSC)NC(=O)Nc1cc(C)ccc1C`: 11.7%.

As for `O=C(NCCO)/C(=C\c1cccc([N+](=O)[O-])c1)NC(=O)c1ccco1`, the “hERG current change (%, negative = inhibition) at 1uM” value was determined as 8.45%.

As to `Cc1ccc(N2C(=O)CC(N3CCN(c4ccccn4)CC3)C2=O)cc1` (stereo not drawn), the “hERG current change (%, negative = inhibition) at 1uM” value was determined as -8.68%. Next, `Cc1cc(-c2nn(-c3ccccc3F)cc2CN2CCN(c3ccccn3)CC2)c(C)s1`: 10.2%. Next, `COc1ccccc1CN1CCNC(=O)C1CC(=O)N(C)Cc1nc(C)cs1` (stereo not drawn): 17.2%; `COc1ccc(CCN(C)C2CCCN(S(C)(=O)=O)C2)cc1OC` (stereo not drawn): 6.5%; `CC(=O)CC(c1ccccc1)c1c(O)c2ccccc2oc1=O.[Na]` (stereo not drawn): 15.2%. In the case of `COC(C(=O)Nc1ccc(S(=O)(=O)Nc2c(C)cccc2C)cc1)c1ccccc1` (stereo not drawn), the “hERG current change (%, negative = inhibition) at 1uM” value is -69.6%. The same measure for `COCCCn1c(=NC(=O)c2ccccc2)c(C#N)cc2c(=O)n3cccc(C)c3nc21`: -49%; for `CCc1ccc2oc(-c3cc(N)ccc3Cl)nc2c1`: 12%; for `Cc1cc(C)cc(OCC(O)CN2CCN(Cc3ccc4c(c3)OCO4)CC2)c1.Cl` (stereo not drawn): -67.9%. The same measure for `COc1ccc(CCNC(=O)CN2C(=O)NC(Cc3c[nH]c4ccccc34)C2=O)cc1` (stereo not drawn): 9.58%. Next, `O=C(c1cc(F)ccc1F)C1CCCN(Cc2cccc(Cl)c2)C1` (stereo not drawn): 8.46%; `O=C(NC1CCCN(Cc2ccc(Cl)cc2)C1)c1c(F)cccc1F` (stereo not drawn): 17.1%. As for `COc1ccccc1N1CCN(CCCNC(=O)Nc2ccccc2)CC1`, the “hERG current change (%, negative = inhibition) at 1uM” value is recorded as -28.8%. Next, `Cc1cc(C)c(N2C(=O)C3C4CC(=O)C(c5ccccc54)C3C2=O)c(C)c1` (stereo not drawn): 3.35%; `O=C(NCCN1CCOCC1)/C(=C/c1ccc(F)cc1)NC(=O)c1ccccc1`: -58.4%; `COc1ccc(CN2CCN(C(C)C(=O)N3CCc4ccccc43)CC2)cc1OC` (stereo not drawn): -52.3%.

Values taken from PMC4336329 (PLoS ONE, 2015).
